Compounds with a hit are over-represented: about 2.8% of the library has one in this group of screens.
Peg3 prom inh: reduces Peg3 promoter-driven luciferase expression in HeLa; inhibition, % at 20 µM; HeLa PEG-Prom luciferase reporter, luminescence, overnight; 1.7% of 360,000 active; AID 588405;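 active = inhibition of at least 50% at 20 µM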
Shn3 3UTR inh: reduces Shn3 3'UTR luciferase signal in osteoblasts. Clone20 osteoblast Shn3 3'UTR firefly luciferase, 24 h. inhibition, % at 12.5 µM. 0.52% of 360,000 active. AID 588674;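 active = mean inhibition of at least 75% with every replicate also reaching 75%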
KKLEB tox: counter-screen for CF NF-kB inhibitors: cytotoxicity. KKLEB CF airway cells viability, ATPlite luminescence, overnight; stronger effect = lower value; cells stimulated with P. aeruginosa culture filtrate. activity change (cytotoxicity), % at 5 µM. 0.36% of 360,000 active. AID 602141;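 active = corrected activity change at or below -50% at 5 µM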
HIF-2a inh: inhibitors of HIF-2a | 0.72% of 360,000 active | inhibition, % at 18.8 µM | 786-0 RCC cells HIF-2a reporter, luciferase luminescence, overnight;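 active = inhibition of the luminescence signal of 40% or more relative to plate controls, in a single-dose primary screen at 18.75 µM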
MITF TRPM1 inh: inhibitors of MITF-driven TRPM1 promoter in melanoma cells | SK-MEL-5 TRPM1 promoter luciferase, 24 h | inhibition, % at 12.5 µM | 0.83% of 330,000 active | AID 488899;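 active = mean inhibition across replicates of 60% or more, whatever share of single replicates reaches that level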
CF NFkB inh: blocks PAF-induced NF-kB reporter in cystic fibrosis cells | KKLEB NF-kB-GFP reporter, GFP fluorescence overnight | inhibition, % at 5 µM | 0.86% of 360,000 active | AID 588850;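 active = at least 50% inhibition at 5 µM, scaled per plate between neutral and stimulator controls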;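 note: PAF is a Pseudomonas aeruginosa culture filtrate used as stimulus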
Large screens that a line does not name were inactive.

CCN1C(=NCC(C)C)N[C@@H](c2cccc(F)c2)C(C(=O)OC)=C1C	none
C=CC[n+]1c(-c2ccc(OCC)cc2)csc1NNC(=O)Nc1ccccc1	Shn3 3UTR inh 88
CC(=O)Nc1ccc(NC(=O)C(C)OC(=O)CCSc2ccccc2Cl)cc1 (configuration not stated)	none
CCN(CC)c1ccc(NC2=C(Cl)C(=O)c3ccccc3C2=O)cc1	Peg3 prom inh 103, Shn3 3UTR inh 97, KKLEB tox -93, HIF-2a inh 96, MITF TRPM1 inh 92, CF NFkB inh 96
CC(=O)OCC=C1CCC2C3CCC4=CC(=O)CCC4(C)C3C(O)CC12C (configuration not stated)	none
S=C(NCCCc1cnc[nH]1)NCCCN(Cc1ccc(Cl)cc1)c1ccc(Br)cn1	Peg3 prom inh 93.6 (no result: MITF TRPM1 inh)
O=c1c(-c2nn[nH]n2)coc2ccc(Cl)cc12	none
Cc1cccc(N2CC(C(=O)Nc3ccc(S(=O)(=O)Nc4nccs4)cc3)CC2=O)c1C (configuration not stated)	none (no result: MITF TRPM1 inh)
O=C(N/C(=C/c1cccc([N+](=O)[O-])c1)C(=O)N1CCOCC1)c1ccccc1Br	none
COc1cc(Cl)cc(/C=N\NC(=O)c2ccc3c(c2)OCO3)c1O	Shn3 3UTR inh 88.0 (no result: MITF TRPM1 inh)
COc1ccccc1NC(=O)CSc1nccn1Cc1ccccc1	none
Cc1sc2ncnc(N/N=C/c3ccccc3O)c2c1C	Shn3 3UTR inh 86.3
CC(C)(C)OC(=O)N1CCC(NC(=O)c2[nH]cnc2C(=O)Nc2ccccc2)CC1	Peg3 prom inh 52
C/C(=N\Nc1nc2ccccc2nc1C)c1ccccc1O	none
CC(C)=CCC/C(C)=C/CNC(=O)CC1C[C@H](C(=O)N2CCOCC2)[C@@]2(C)c3[nH]c4ccccc4c3CCN2C1=O (some centres not stated)	none
COc1cccc(-c2cc3nc(-c4ccccc4)cc(N4CCN(C(=O)c5ccoc5)CC4)n3n2)c1	Peg3 prom inh 72 (no result: MITF TRPM1 inh)
CC(C)N(CCC(=O)c1ccc2ccccc2c1)Cc1ccccc1	Shn3 3UTR inh 94
C[C@@H]1CN([C@H](C)CO)C(=O)c2c(c3ccccc3n2C)-c2ccccc2CO[C@H]1CN(C)Cc1ccc(C(F)(F)F)cc1	Peg3 prom inh 58.8 (no result: MITF TRPM1 inh)
O=C1/C(=C\c2ccc(O)cc2)SC(=S)N1Cc1ccccc1	none
Cc1cccc(C)c1NC(=O)C1c2ccccc2OCC(=O)N1CCc1c[nH]c2ccccc12 (configuration not stated)	none (no result: Peg3 prom inh, Shn3 3UTR inh, KKLEB tox, MITF TRPM1 inh, CF NFkB inh)
COc1ccc(CC(N)c2csc(NC(=O)c3ccccc3)n2)cc1 (configuration not stated)	none (no result: MITF TRPM1 inh)
C=CC[C@@H](CC(=O)N(CCO)Cc1ccccc1)C(=O)NC[C@@H](OC(=O)[C@@H](CC=C)Cc1ccc(F)cc1)c1ccccc1	none
CCOC(=O)c1c(CSc2ccccc2)n(C)c2cc(Br)c(OCC(O)CNC(CO)(CO)CO)cc12 (configuration not stated)	Peg3 prom inh 97, MITF TRPM1 inh 90
COc1cc(C(=O)Nc2ccc(-c3nc4cc(C)ccc4o3)c(O)c2)cc(OC)c1OC	Peg3 prom inh 69.9
O=C(C=Cc1ccccc1)c1c[nH]c2ccccc2c1=O	Peg3 prom inh 96.6
Cc1c(CCC(=O)N[C@@H](CCCNC(N)=O)C(=O)O)c(=O)oc2cc3oc4c(c3cc12)CCCC4	HIF-2a inh 67.4
COc1ccc(-c2ccc3nncn3c2)cn1	none (no result: MITF TRPM1 inh)
CC(CCC(C)C(C)(C)C)[C@@H]1CC[C@H]2C3C[C@H](OS(O)(=S)=S)[C@H]4C[C@H](OS(O)(=S)=S)[C@@H](OS(O)(=S)=S)C[C@]4(C)[C@H]3CC[C@]12C (some centres not stated) (tested in a mixture with another compound)	Peg3 prom inh 58
Cc1cc(NS(C)(=O)=O)c(=O)n(Cc2cccc(C(F)(F)F)c2)c1	none (no result: MITF TRPM1 inh)
O=C(c1ccccc1)c1ccccc1N1C(=O)C=CC1=O	Peg3 prom inh 104, Shn3 3UTR inh 93, CF NFkB inh 78
Cc1nc2cc(N3CCOCC3)c(NC(=O)C3CC3)cc2c(=O)n1Cc1ccccc1	none
CCc1ccc(C(=O)c2cncc(Br)c2)cc1	none
O=C(CCCn1c(=S)[nH]c2cc3c(cc2c1=O)OCO3)NCc1cccc(Cl)c1	none
NC(Cc1ccccc1)c1csc(Nc2nncc3ccccc23)n1 (configuration not stated)	Peg3 prom inh 95.8 (no result: MITF TRPM1 inh)

High-throughput results (PubChem BioAssay)
